MEKK2 WT-MEK5: raises or lowers MEK5 binding to wildtype human MEKK2 PB1 domain. binding response (% of control), % at 10 µM. AID 1531. Q9Y2U5. bead flow cytometry, Alexa488-MEK5 binding to MEKK2 WT; actives lie on both sides. 290,000 tested, 1.1% active; in the data active = binding response below about 67% or above about 130%
Arbovirus inh: arbovirus infection inhibition. AID 1251. arbovirus infection cell-based antiviral screen. inhibition, % at 10 µM. 200,000 tested, 0.37% active; in the data active = inhibition above about 30%
Pf gametocyte: P. falciparum stage V gametocyte viability inhibition | 150,000 tested, 0.065% active | inhibition, % at 10.9 µM | AID 743093 | P. falciparum stage V gametocytes, ATP luminescence, 24 h;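 active = inhibition above the mean plus 3 SD of compounds within the control limits, set per campaign, cut at about 38% in these data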;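 also: 0% = DMSO wells and 100% = medium only without gametocytes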
MEKK3 PB1 HTS: modulators (inhibitors or enhancers) of MEK5 binding to human MEKK3 PB1 domain | bead-based flow cytometry, Alexa488-MEK5 binding to MEKK3; actives lie on both sides; 0 = blocked by unlabeled MEK5, 100 = vehicle | Q99759 | 290,000 tested, 1.4% active | AID 1529 | binding response (% of control), % at 10 µM;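 active = binding response more than 3 SD above or below the average of its plate-row segment, actives on both sides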;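 also: Alexa488 bead fluorescence after subtracting the streptavidin-only scavenger bead signal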
Target sequence (Q99759 whole entry, looked up, the tested form may be a part): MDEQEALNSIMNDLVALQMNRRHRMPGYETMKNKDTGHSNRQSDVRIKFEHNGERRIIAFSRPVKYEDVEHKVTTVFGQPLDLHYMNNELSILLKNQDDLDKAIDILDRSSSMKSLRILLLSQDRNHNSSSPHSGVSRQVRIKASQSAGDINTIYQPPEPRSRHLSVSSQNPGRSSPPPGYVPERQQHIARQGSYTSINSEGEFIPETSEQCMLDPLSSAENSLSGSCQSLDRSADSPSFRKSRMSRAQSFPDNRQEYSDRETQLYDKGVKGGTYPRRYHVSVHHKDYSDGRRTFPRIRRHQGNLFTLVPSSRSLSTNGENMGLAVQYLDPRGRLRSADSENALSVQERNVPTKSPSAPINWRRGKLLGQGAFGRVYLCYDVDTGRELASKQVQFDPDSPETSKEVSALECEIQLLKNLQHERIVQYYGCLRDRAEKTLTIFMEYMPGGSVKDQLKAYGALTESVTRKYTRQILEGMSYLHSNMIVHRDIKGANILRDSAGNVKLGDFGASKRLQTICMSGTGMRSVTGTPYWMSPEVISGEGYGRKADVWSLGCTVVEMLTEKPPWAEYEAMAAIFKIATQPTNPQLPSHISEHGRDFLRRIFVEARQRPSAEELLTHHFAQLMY
MEKK2 mut-MEK5: signal of MEK5 binding to mutant human MEKK2 PB1 domain; bead flow cytometry, Alexa488-MEK5 binding to MEKK2 mutant; percent response, % at 10 µM; 290,000 tested, 0.35% active; AID 1530; in the data active = percent response above about 24%, passing the limit was not always enough
MEKK2wt confirm: raises or lowers MEK5 binding to wildtype human MEKK2, retest | 5,900 tested, 2.4% active | bead flow cytometry, Alexa488-MEK5 binding to MEKK2 WT; actives lie on both sides | AID 1892 | shares compounds with MEKK3 PB1 HTS | binding response (% of control), % at 10 µM; in the data active = binding response below about 16% or above about 210%; inactive = in between
MEKK2mut-MEK5: signal of MEK5 binding to mutant human MEKK2, retest; shares compounds with MEKK3 PB1 HTS; bead flow cytometry, Alexa488-MEK5 binding to MEKK2 mutant; percent response, % at 10 µM; 5,900 tested, 2% active; in the data active = percent response mostly above about 71%, no sharp cut-off; inactive = mostly below about 38%;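 also: higher means compound restores mutant binding toward wildtype level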
MEKK3-MEK5 inh: confirmation of inhibitors of MEK5 binding to human MEKK3. 5,900 tested, 1.8% active. shares compounds with MEKK3 PB1 HTS. bead flow cytometry, Alexa488-MEK5 binding to MEKK3; hits give low values. binding response (% of control), % at 10 µM;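 active = binding response below 72% of control, or above a set upper limit, though filed actives all read lower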;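 also: 100% = DMSO only wells and 0% = binding blocked by excess unlabeled MEK5; lower values mean stronger disruption of MEK5 binding to MEKK3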
Starred values were filed as active, the others as inactive; [ ] = remark or other dose. Rows were chosen to be rich in hits. Some 2.4% of all compounds tested hit in one or more screens of this group.

For N#Cc1c(C(F)(F)F)cc(-c2ccc(F)cc2)[nH]c1=O the results were MEKK2 WT-MEK5 104, Arbovirus inh 30, Pf gametocyte -20, MEKK3 PB1 HTS 100 and MEKK2 mut-MEK5 3.
CCCC(=O)OC1CC(C)N(C(=O)c2ccccc2)c2ccc(C)cc21 (centres undefined) was read as MEKK2 WT-MEK5 21*[inhibitor], Arbovirus inh -12, MEKK3 PB1 HTS 12*[inhibitor], MEKK2 mut-MEK5 -40, MEKK2wt confirm 99, MEKK2mut-MEK5 -1 and MEKK3-MEK5 inh 100.
Cc1ccc(CNc2ccc(S(=O)(=O)N3CCOCC3)cc2[N+](=O)[O-])cc1 was read as MEKK2 WT-MEK5 100, Arbovirus inh 6, MEKK3 PB1 HTS 98 and MEKK2 mut-MEK5 5.
`COCC(=O)N1CCC(Oc2ccc(C(=O)N(C)C(C)c3ccon3)cc2)CC1` (centres undefined) gave MEKK2 WT-MEK5 100, MEKK3 PB1 HTS 102 and MEKK2 mut-MEK5 -4.
`Cc1cc(C(=O)Nc2ccc(Br)cc2)cs1` gave MEKK2 WT-MEK5 101, MEKK3 PB1 HTS 101 and MEKK2 mut-MEK5 7.
For O=C(Nc1ccccc1Oc1cccnc1)C1CCCN(C/C=C/c2ccccc2)C1 (centres undefined) the results were MEKK2 WT-MEK5 108, MEKK3 PB1 HTS 104 and MEKK2 mut-MEK5 2.
C/C(N)=C(/C#N)C(=O)CSc1cc(C)c2cc(C)cc(C)c2n1 was read as MEKK2 WT-MEK5 106, Arbovirus inh 3, Pf gametocyte -34, MEKK3 PB1 HTS 105 and MEKK2 mut-MEK5 4.
Screening COCc1c(C#N)c(NCCc2ccc(F)cc2)nc(C)c1[N+](=O)[O-] returned MEKK2 WT-MEK5 104, Arbovirus inh -3, Pf gametocyte -17, MEKK3 PB1 HTS 116 and MEKK2 mut-MEK5 -1.
`O=C(O)c1cc(NC(=O)c2ccc(Cl)c([N+](=O)[O-])c2)cc(C(=O)O)c1` gave MEKK2 WT-MEK5 101, Arbovirus inh -1, Pf gametocyte -7, MEKK3 PB1 HTS 98 and MEKK2 mut-MEK5 -1.
For CCC1=NN(S(=O)(=O)c2ccc(C)cc2)C(O)(C(F)(F)F)C1 (centres undefined) the results were MEKK2 WT-MEK5 114, Arbovirus inh 8, Pf gametocyte -10, MEKK3 PB1 HTS 128*, MEKK2 mut-MEK5 1, MEKK2wt confirm 102, MEKK2mut-MEK5 -2 and MEKK3-MEK5 inh 105.
For Cc1cccc(S(=O)(=O)NC(Cc2c[nH]c3ccccc23)C(=O)O)c1 (centres undefined) the results were MEKK2 WT-MEK5 109, Arbovirus inh -5, MEKK3 PB1 HTS 131*, MEKK2 mut-MEK5 0, MEKK2wt confirm 98, MEKK2mut-MEK5 0 and MEKK3-MEK5 inh 100.
Screening CCOC(=O)N1CCN(C(=O)c2cn(CC)c3ccc(S(=O)(=O)N4CC(C)CC(C)C4)cc3c2=O)CC1 (centres undefined) returned MEKK2 WT-MEK5 100, Arbovirus inh 13, Pf gametocyte 8, MEKK3 PB1 HTS 103 and MEKK2 mut-MEK5 -1.
For Cc1c(C#N)c(N=CN(C)C)c(C(=O)c2ccc(Br)cc2)n1-c1ccccc1 the results were MEKK2 WT-MEK5 69*[inhibitor], Arbovirus inh -1, MEKK3 PB1 HTS 103, MEKK2 mut-MEK5 2, MEKK2wt confirm 96, MEKK2mut-MEK5 -1 and MEKK3-MEK5 inh 102.
For O=C(Nc1ccc([N+](=O)[O-])cc1)Nn1cnnc1 the results were MEKK2 WT-MEK5 102, MEKK3 PB1 HTS 102 and MEKK2 mut-MEK5 6.
`Cc1cccc(NC(=O)/C=C/c2ccc([N+](=O)[O-])s2)c1` gave MEKK2 WT-MEK5 112, Arbovirus inh -28, Pf gametocyte -15, MEKK3 PB1 HTS 98 and MEKK2 mut-MEK5 11.
Screening CCN(CC(=O)Nc1ccccc1-c1ccccc1)Cc1nc2ccccc2c(=O)[nH]1 returned MEKK2 WT-MEK5 72, Arbovirus inh -16, Pf gametocyte 4, MEKK3 PB1 HTS 64*[inhibitor], MEKK2 mut-MEK5 -3, MEKK2wt confirm 98, MEKK2mut-MEK5 -3 and MEKK3-MEK5 inh 97.
O=C(Nc1ccccn1)c1ccc([N+](=O)[O-])cc1Cl was read as MEKK2 WT-MEK5 113, Arbovirus inh -5, Pf gametocyte -11, MEKK3 PB1 HTS 103 and MEKK2 mut-MEK5 14.
For CCOC(=O)C1CCN(C(=O)CSc2ccc(Br)cc2)CC1 the results were MEKK2 WT-MEK5 98, Arbovirus inh 4, Pf gametocyte 5, MEKK3 PB1 HTS 101 and MEKK2 mut-MEK5 3.
Screening CCn1c(O)c(N=NC(=O)CNc2cccc(C)c2)c2ccccc21 returned MEKK2 WT-MEK5 107, Arbovirus inh -16, MEKK3 PB1 HTS 148*, MEKK2 mut-MEK5 1, MEKK2wt confirm 100, MEKK2mut-MEK5 3 and MEKK3-MEK5 inh 102.
`Cn1nc(C(F)(F)F)c(-c2ccc(F)cc2)c1NC(=O)c1cccnc1` gave MEKK2 WT-MEK5 118, Pf gametocyte -6, MEKK3 PB1 HTS 128*, MEKK2 mut-MEK5 28, MEKK2wt confirm 107, MEKK2mut-MEK5 0 and MEKK3-MEK5 inh 103.
Cc1cc(N/N=C/c2ccc(N(C)C)cc2)c2ccccc2n1 was read as MEKK2 WT-MEK5 100, Pf gametocyte -3, MEKK3 PB1 HTS 104 and MEKK2 mut-MEK5 7.
`Cc1ccc(NS(=O)(=O)c2ccc(-c3coc(C)n3)cc2)c(Br)c1` gave MEKK2 WT-MEK5 102, MEKK3 PB1 HTS 99 and MEKK2 mut-MEK5 2.
Screening COc1nc(Oc2ccc(=O)[nH]n2)nc(N2CCOCC2)n1 returned MEKK2 WT-MEK5 98, Arbovirus inh 16, MEKK3 PB1 HTS 102 and MEKK2 mut-MEK5 5.
`CSc1ccc(C2N=C(c3ccccc3)NO2)cc1` (centres undefined) gave MEKK2 WT-MEK5 96, MEKK3 PB1 HTS 98 and MEKK2 mut-MEK5 1.
`Cc1ccc2c(Cl)cc(Cl)c(OCC(=O)O)c2n1` gave MEKK2 WT-MEK5 113, Arbovirus inh 9, Pf gametocyte -30, MEKK3 PB1 HTS 129*, MEKK2 mut-MEK5 1, MEKK2wt confirm 95, MEKK2mut-MEK5 -3 and MEKK3-MEK5 inh 95.
`COc1ccccc1Oc1ccc(N2CC(C(=O)OCC(=O)c3ccccc3)CC2=O)cc1` (centres undefined) gave MEKK2 WT-MEK5 9.0*[inhibitor], MEKK3 PB1 HTS 6.0*[inhibitor], MEKK2 mut-MEK5 -13, MEKK2wt confirm 101, MEKK2mut-MEK5 -1 and MEKK3-MEK5 inh 101.
Screening O=CNCC(=O)NC1CCCCCC1 returned MEKK2 WT-MEK5 84, Arbovirus inh -2, Pf gametocyte 9, MEKK3 PB1 HTS 79*[inhibitor], MEKK2 mut-MEK5 -7, MEKK2wt confirm 97, MEKK2mut-MEK5 -6 and MEKK3-MEK5 inh 100.

Bioassay records deposited in PubChem by several laboratories.
